Structures can show the parent of a compound that is named as a salt.
Experiments:
Settings in all cases: 10 µM; exposure time 6 h
[1] = test system: Danio rerio larvae (5 dpf); assay: difference in excitability vs DMSO (percentage points); higher = more excitable than DMSO
Method in brief: (§1)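 In 96-well plates, 48 wild-type zebrafish larvae aged 5 dpf per compound received 100 µL egg water with library compound at 10 µM final for 6 h. Three hours into this, a 3-h programme of moving lines and 100 ms, 400Hz tones ran at 28.5 ℃ while plates were photographed every 6 s. Z-LaP Tracker scored the behaviours, and each is given as the compound mean minus the vehicle control mean in percentage points.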

[2] = test system: Danio rerio larvae (5 dpf); assay: difference in startle response vs DMSO (percentage points); higher = stronger startle than DMSO
Method in brief: as §1

[3] = test system: Danio rerio larvae (5 dpf); assay: difference in activity during first hour vs DMSO (percentage points); higher = more activity than DMSO
Method in brief: as §1

[4] = test system: Danio rerio larvae (5 dpf); assay: difference in habituation to acoustic stimuli vs DMSO (percentage points); higher = more habituation than DMSO
Method in brief: as §1

[5] = test system: Danio rerio larvae (5 dpf); assay: difference in combined optomotor response to red, green and blue moving lines vs DMSO (percentage points); higher = stronger optomotor response than DMSO
Method in brief: as §1

Compound	difference in excitability [1]	difference in startle response [2]	difference in activity during first hour [3]	difference in habituation to acoustic stimuli [4]	difference [5]
CC(COc1ccccc1)N(CCCl)Cc1ccccc1 (stereo not given) [Phenoxybenzamine (hydrochloride)]	4.28	2.85	18.5	-1.54	2.87
Cc1ccc(N(CC2=NCCN2)c2cccc(O)c2)cc1 [Phentolamine (mesylate)]	-0.363	0.261	20	5.59	-2.55
CC(C)[C@H](N)C(=O)OCC(CO)OCn1cnc2c(=O)nc(N)[nH]c21 (stereo not given in full) [Valganciclovir (hydrochloride)]	-0.104	2.52	-5.18	1.35	3.33
C1N2CN3CN1CN(C2)C3 [Methenamine Hippurate]	0.76	5.89	-3.94	9.62	2.94
Cc1cn[nH]c1 [Fomepizole]	-1.56	-0.451	3.73	2.38	-2.44
C[C@@H](O)[C@H]1C(=O)N2C(C(=O)O)=C(S[C@@H]3CN[C@H](C(=O)N(C)C)C3)[C@H](C)[C@H]12 [Meropenem (hydrate)]	3.3	-1.18	0.0616	-0.499	3.61
CC(=O)Nc1ccc(O)cc1 [Acetaminophen]	-1.23	-0.558	-0.87	-5.65	-2.34
CC1(C)O[C@@H]2C[C@H]3[C@@H]4CCC5=CC(=O)C=C[C@]5(C)[C@H]4[C@@H](O)C[C@]3(C)[C@]2(C(=O)CO)O1 [Desonide]	-1.81	-1.62	0.404	6.53	1.67
COC1=CC(=O)C[C@@H](C)[C@]12Oc1c(Cl)c(OC)cc(OC)c1C2=O [Griseofulvin]	3.76	5.64	19.9	2.87	8.4
N#C[C@@H]1C[C@@H]2C[C@@H]2N1C(=O)[C@@H](N)C12CC3CC(CC(O)(C3)C1)C2 [Saxagliptin (hydrochloride)]	4.61	-1.75	11.5	5.75	2.16
CCCc1nc(C(C)(C)O)c(C(=O)OCc2oc(=O)oc2C)n1Cc1ccc(-c2ccccc2-c2nnn[nH]2)cc1 [Olmesartan Medoxomil]	-0.702	-2.51	0.837	-4.7	0.0218
CCCCCCCC/C=C\CCCCCCCC(=O)NCCO [Oleoyl Ethanolamide]	3.95	1.17	2.47	-3.04	-0.503
CC(C(=O)O)c1cccc(C(=O)c2ccccc2)c1 (racemic) [(±)-Ketoprofen]	0.309	-1.06	8.57	6.2	11.1
COC(=O)N[C@H](C(=O)N[C@@H](Cc1ccccc1)[C@@H](O)CN(Cc1ccc(-c2ccccn2)cc1)NC(=O)[C@@H](NC(=O)OC)C(C)(C)C)C(C)(C)C [Atazanavir]	-0.672	-1.55	-1.56	-0.953	2.7
O=c1ccc2ccc(OCCCCN3CCN(c4cccc5sccc45)CC3)cc2[nH]1 [Brexpiprazole]	13.2	-1.39	25.4	-17.4	-9.77
C[C@]12CC[C@@H]3c4ccc(O)cc4CC[C@H]3[C@@H]1CC[C@@H]2O [17β-Estradiol]	14.6	-4.36	-22.1	-4.38	-11.6
C=C1CC[C@H](O)C/C1=C/C=C1\CCC[C@]2(C)[C@@H]([C@H](C)/C=C/[C@H](C)C(C)C)CC[C@@H]12 [Vitamin D2]	3.72	-5.12	3.16	2.67	8.48
O=C(c1cc(Cc2n[nH]c(=O)c3ccccc23)ccc1F)N1CCN(C(=O)C2CC2)CC1 [Olaparib]	-5.41	-4.44	2.13	-3.55	4.86
CC1(C)S[C@@H]2[C@H](NC(=O)[C@H](N)c3ccccc3)C(=O)N2[C@H]1C(=O)O [Ampicillin (sodium salt)]	2.42	0.739	-2.5	-4.92	-2.47
NCCc1ccc(O)c(O)c1 [Dopamine (hydrochloride)]	4.19	-3.68	12.6	4.17	2.15
Cc1cccc(Nc2ccccc2C(=O)O)c1C [Mefenamic Acid]	6.54	-1.5	-5.95	-12.8	-15.5
CN(C)CCCN1c2ccccc2Sc2ccc(Cl)cc21 [Chlorpromazine (hydrochloride)]	12.6	-0.58	13.4	-8.52	6.64
COc1cc2nc(N3CCN(C(=O)c4ccco4)CC3)nc(N)c2cc1OC [Prazosin (hydrochloride)]	20.4	2.07	11.2	-7.66	6.47

Reference: the supplement of paper PMC10515830
